Source: PubChem BioAssay AID2100 (National Center for Advancing Translational Sciences (NCATS), 2009)
About 1,200 (0.4%) of roughly 300,000 compounds were called active. A call without a number means that no potency is given here. Not shown: some 3% with an inconclusive outcome. Calls follow the shape of the dose curve; as a rule, active = well fitted inhibition curve with a large enough effect; inconclusive = small, poorly fitted or top-dose-only effect, or another doubt; inactive = no such curve, though single readings can be large or run the other way. The full list was thinned out, with actives kept by preference.

Target: Lysosomal alpha-glucosidase (Homo sapiens) (UniProt P10253)
Test: qHTS Assay for Inhibitors and Activators of Human alpha-Glucosidase Cleavage of Glycogen;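 also: the screen sought inhibitors and activators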
Details: recombinant GAA, glycogen substrate, Amplex Red glucose oxidase fluorescence; series mostly up to 76.3 µM
Outline: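 qHTS, 1536-well; enzyme 4 nM final; cpd up to 77 uM; substrate bovine liver glycogen 30 ug; 50 mM citrate/phosphate pH 5.0, 0.01% Tween-20; 37 C, 40 min; Amplex Red detection 45 min RT; Hill fit → AC50.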
Potency is read from the fitted curve at half-maximal effect.

| SMILES | Potency |
| --- | --- |
| COc1ccc(-c2cc(C(F)(F)F)nc(SCC(=O)N(C)Cc3ccccc3)n2)cc1OC | inactive |
| CC(=O)N1CCN(c2ccc(NCc3ccc(C(C)C)cc3)cc2)CC1 | 31.6 µM (active) |
| CCN(C(=O)CSc1nnc(C)n2c1cc1occc12)c1ccccc1 | inactive |
| CCN(CC)S(=O)(=O)c1cc([N+](=O)[O-])ccc1NNC(=O)Nc1ccccc1 | 28.2 µM (active) |
| CCOc1ccc(N(CC)S(=O)(=O)N2CCCC(C(=O)NCc3ccc(Cl)cc3)C2)cc1 (centres undefined) | inactive |
| COC(=O)c1cc2occc2n1Cc1nc(-c2ccc(C)cc2)oc1C | inactive |
| Cn1cnc([N+](=O)[O-])c1Sc1ccccc1 | inactive |
| Cc1cc(Nc2ccccc2)n(C(=O)c2ccc(N)cc2)n1 | inactive |
| CN(CC(=O)Nc1cccc(C(F)(F)F)c1)S(=O)(=O)c1cccs1 | inactive |
| O=[N+]([O-])c1ccc(N/N=C/c2ccccc2)cc1 | inactive |
| COc1ccccc1CNc1ccc(-c2nc(-c3ccccc3C)no2)cc1[N+](=O)[O-] | inactive |
| O=c1c2cccnc2n(Cc2cccc(F)c2)c(=O)n1Cc1ccccc1Cl | inactive |
| COc1c(O)cc2oc(-c3ccc(O)c(O)c3)cc(=O)c2c1O | 10 µM (active) |
| COc1ccc(Cl)cc1NC(=O)CSc1nc(-c2cccs2)cc(C(F)(F)F)n1 | inactive |
| O=C(CCl)NNc1cccc(Cl)n1 | 20 µM (active) |
| Cc1ccc(CSc2nc3cccnc3n2Cc2ccc(C(=O)NC3CC3)cc2)cc1 | inactive |
| CC(C)S(=O)(=O)c1oc(-c2ccc(F)cc2)nc1S(=O)(=O)c1ccc(F)cc1 | inactive |
| Cc1oc(-c2ccccc2)nc1Cn1c(SCc2cccc(C(F)(F)F)c2)nc2cccnc21 | inactive |
| CC(=O)Nc1ccc(NC(=O)CCCc2nc(-c3ccc(C(C)(C)C)cc3)no2)cc1 | inactive |
| CCCOc1ccc(C2c3c(-c4ccccc4O)n[nH]c3C(=O)N2Cc2cccnc2)cc1 (centres undefined) | inactive |
| CC(=O)C1(C)N(O)C(C)(C)C(c2cccs2)=[N+]1[O-] (centres undefined) | inactive |
| COc1ccc(-c2cn3nc(N4CCCC(C(=O)NCCCOC(C)C)C4)sc3n2)cc1 (centres undefined) | inactive |
| O=C(O)c1[nH]c2ccccc2c1C(c1cccc(O)c1)c1c(C(=O)O)[nH]c2ccccc12 | inactive |
| Cc1ccccc1-c1nc(CS(=O)(=O)CC(=O)Nc2cc(Cl)cc(Cl)c2)c(C)o1 | inactive |
| COc1ccc(CCNC(=O)c2cc(=O)c3c(C)cc(C)cc3o2)cc1OC | inactive |
| COc1cc(OC)nc(NC(=O)CCl)n1 | inactive |

| SMILES | Potency |
| --- | --- |
| CC(=O)Oc1cccc(N2C(=O)CC(Nc3ccc(N4CCOCC4)cc3)C2=O)c1 (centres undefined) | 35.5 µM (active) |
| Oc1ccc(N2CCN(C(=S)NCc3ccccc3)CC2)cc1 | 3.16 µM (active) |
| O=C(CNC(=O)C1COc2ccccc2O1)N/N=C/c1cc(Br)c(O)c(Br)c1 (centres undefined) | inactive |
| Cc1ccc(S(=O)(=O)Nc2ccccc2CNc2c(C)n(C)n(-c3ccccc3)c2=O)cc1 | 28.2 µM (active) |
| COc1ccc(-c2csc(Nc3ccc(O)cc3)n2)cc1 | 11.2 µM (active) |
| CCOC(=O)c1c(NC(=O)/C(C#N)=C/c2ccccc2)sc2c1CCC2 | inactive |
| CCCS(=O)(=O)c1c(Nc2ccccc2C)sc(C(=O)c2ccccc2)c1N | inactive |
| Oc1ccccc1-c1nc2ccc(Cl)cn2c1Nc1ccc2c(c1)OCCO2 | inactive |
| Cc1c(Cl)cccc1NC(=O)C1CCCN(C(=O)c2cnn(-c3ccccc3)c2-n2cccc2)C1 (centres undefined) | inactive |
| COc1ccccc1NC(=O)Cn1cnc2ccc(S(=O)(=O)N3CCC(C)CC3)cc2c1=O | inactive |
| Cc1ccc2nc(C)cc(N/N=C/c3ccc(F)cc3)c2c1 | inactive |
| C=CC[n+]1c(-c2ccc(C)cc2)csc1NNC(=O)Nc1ccccc1 | 25.1 µM (active) |
| COC(=O)c1cc(NC(=O)c2ccco2)ccc1N1CCOCC1 | inactive |
| Cc1ccc(C)n1-c1nnc(N2CCC(C(=O)NCc3ccc(F)cc3)CC2)s1 | inactive |
| O=C(CSc1nc(-c2cccc(F)c2)[nH]c1-c1ccccc1)Nc1ccc2c(c1)OCO2 | inactive |
| CC(=O)c1ccc(NC(=O)c2nc(-c3ccc(C)cc3)n3c2CCCCC3)cc1 | inactive |
| CCOc1ccc2nc(N3CCCC(C(=O)Nc4cc(C)ccc4C)C3)sc2c1 (centres undefined) | inactive |
| O=C(CN1C(=O)COc2ccc(Cl)cc21)Nc1ccc(N2CCOCC2)cc1 | inactive |
| CCC(C)(C)NC(=O)C1c2ccccc2Oc2ccccc21 | inactive |
| CCn1c2ccccc2c2cc(NC(=O)COC(=O)c3ccccc3Br)ccc21 | inactive |
| CC(C)C1N=C2c3ccccc3N=C(SCC(=O)c3ccc(O)c(O)c3)N2C1=O (centres undefined) | 12.5 µM (active) |
| CCn1c(SCC(=O)N/N=C/c2ccncc2)nc2ccccc21 | inactive |
| O=C(Cn1nc(C(F)(F)F)c2c1CCCC2)Nc1ccc(Cl)cc1 | inactive |
| Cc1cc(Nc2ccccc2)n(CCC#N)n1 | 19.8 µM (active) |
| COc1cccc(CC(=O)Nc2nc(-c3ccc(OC)c(OC)c3)cs2)c1 | inactive |
| CCOC(=O)C(=CNNc1ccsc1C(=O)OC)C(=O)OCC | 14 µM (active) |

| SMILES | Potency |
| --- | --- |
| COc1ccc(Cn2cc(C(=O)c3ccc(C)cc3)c(=O)c3cc(OC)c(OC)cc32)cc1 | inactive |
| CCCCN1C(=O)c2[nH]nc(-c3ccccc3O)c2C1c1cccc(OCc2ccccc2)c1 (centres undefined) | inactive |
| CC(=O)c1ccc(NC(=O)Nc2ccc([N+](=O)[O-])cc2C)cc1 | inactive |
| CCCc1nc2ccccc2c(=O)n1/N=C/c1ccc(O)c(O)c1 | 11.2 µM (active) |
| Cc1ccc(Cl)cc1NC(=O)/C(C#N)=C\c1cn(Cc2ccc(F)cc2)c2ccccc12 | inactive |
| O=[N+]([O-])c1ccc(N(CCO)Cc2ccccc2)c([N+](=O)[O-])c1 | 10 µM (active) |
| CC1=Nc2cc(C(=O)N3CCC(C)CC3)ccc2Sc2ccc(Cl)cc21 | inactive |
| CCOc1ccc(N(Cc2ccccc2)C(=O)c2nc(S(C)(=O)=O)ncc2Cl)cc1 | inactive |
| COc1ccc(N2CCN(c3ccc([N+](=O)[O-])cc3Cl)CC2)cc1 | inactive |
| COc1cc(OC)cc(C(=O)Nc2cc3nn(-c4ccccc4)nc3cc2Cl)c1 | inactive |
| Cc1c(NS(=O)(=O)c2ccc(Cl)cc2)c(=O)n(-c2ccccc2)n1C | inactive |
| Nc1ccc(Nc2ccccc2)cc1 | inactive |
| O=S(=O)(c1ccc(Cl)cc1)c1nnn2c1nc(NC1CCCC1)c1sccc12 | inactive |
| COc1ccc(CNC(=O)c2cc3c(-c4ccccc4F)nn(C)c3s2)c(OC)c1 | inactive |
| CCC(C)NC(=O)CSC1=Nc2ccccc2C2=NC(CCC(=O)NCc3ccco3)C(=O)N12 (centres undefined) | inactive |
| O=C(CSC1=Nc2ccccc2C2=NC(CC(=O)NCc3ccco3)C(=O)N12)NCc1ccco1 (centres undefined) | inactive |
| COc1ccc2c(c1)C(C)=CC(C)(C)N2C(=O)Nc1ccccc1 | 35.5 µM (active) |
| COc1ccccc1-c1nc(SC)n[nH]1 | inactive |
| CC(CC(=O)N1CCN(c2ccccc2)CC1)c1ccccc1 (centres undefined) | inactive |
| CC1=CC(C)(C)N(C(=O)CSc2nnc(-c3ccccc3)o2)c2ccc(C)cc21 | inactive |
| COc1cccc(-c2nc(CS(=O)(=O)CC(=O)N3CCN(c4cc(C)ccc4C)CC3)c(C)o2)c1 | inactive |
| Cc1ccc(NC(=O)c2nc(S(=O)(=O)Cc3cccc(C)c3)ncc2Cl)cc1 | inactive |
| CCn1c2ccccc2c2cc(NC(=O)CNC)ccc21 | inactive |
| CCN(CC)S(=O)(=O)c1ccc(N2CCOCC2)c(C(=O)O)c1 | inactive |
| N#CCCn1ncc2ccccc21 | inactive |
| CC(=O)c1c(C)n(S(=O)(=O)c2ccc(Cl)cc2)c2ccc(NS(=O)(=O)c3ccc(Cl)cc3)cc12 | inactive |

| SMILES | Potency |
| --- | --- |
| COc1ccc(NC(=O)N2CCC(Cc3ccccc3)CC2)cc1 | inactive |
| CCc1ccc(NC(=O)C2CCCN2S(=O)(=O)c2ccc3nc(-c4ccccc4)[nH]c3c2)cc1 (centres undefined) | inactive |
| COc1cccc(NC(=O)CN2C(=O)c3ccccc3Sc3ncccc32)c1 | inactive |
| Cn1c(=O)n(C)c2cc(CNc3ccc(N4CCOCC4)c(C(=O)O)c3)ccc21 | 9.92 µM (active) |
| COc1cc(Nc2nc(-c3ccc(OC)c(OC)c3)nc3ccccc23)cc(OC)c1 | inactive |
| Cn1c(SCC(=O)N/N=C/c2ccc(O)c(O)c2)nc2ccccc21 | 8.91 µM (active) |
| O=[N+]([O-])c1cc(-c2nc(-c3ccccc3)no2)ccc1NCc1ccco1 | inactive |
| CCc1nnc(SCc2c(F)cccc2Cl)c2cc3sccc3n12 | inactive |
| CC(C)C(=O)Nc1nc2c(s1)CC(C(C)(C)C)CC2 (centres undefined) | inactive |
| COc1ccc(N2CCN(S(=O)(=O)c3ccc4c(c3)CC(=O)N4)CC2)cc1 | 59.8 µM (active) |
| CN(C(=O)CSc1nc2ccc(NC(=O)COc3ccccc3)cc2s1)c1ccccc1 | inactive |
| O=C1CC(=O)Nc2cc(S(=O)(=O)N3CCN(c4cccc(C(F)(F)F)c4)CC3)ccc2N1 | inactive |
| CCN1C(=O)c2cccc3c(S(=O)(=O)Nc4ccccc4O)ccc1c23 | inactive |
| O=C(CCc1ccccc1)NNc1ccc(F)cc1 | 20 µM (active) |
| COc1ccc(NC(=O)c2sc(N)nc2-c2ccccc2)cc1 | inactive |
| COc1ccc(-c2cc(=O)c3c(O)cc(O[C@@H]4O[C@H](CO[C@@H]5O[C@@H](C)[C@H](O)[C@@H](O)[C@H]5O)[C@@H](O)[C@H](O)[C@H]4O)cc3o2)cc1O | inactive |
| CCS(=O)(=O)N1CCc2cc(C(=O)NCc3ccc(OC)cc3)ccc21 | inactive |
| O=C(Nc1ccc2nc(SCCOc3ccccc3)sc2c1)c1ccco1 | inactive |
| O=C(N/N=C/c1ccc(O)c(O)c1)C1c2ccccc2Oc2ccccc21 | 14.1 µM (active) |
| COc1ccc(-c2csc(Cc3nc(O)cs3)n2)cc1 | inactive |
| Cc1cc(C(=O)NNS(=O)(=O)c2ccccc2C(F)(F)F)nn1C(C)(C)C | inactive |
| CCC(=O)N1CCc2cc(S(=O)(=O)NC(CC(C)C)C(=O)NCCc3cccc(C)c3)ccc21 (centres undefined) | inactive |
| Cc1ccsc1CN(C(=O)c1oc2ccc(Br)cc2c1C)C1CCS(=O)(=O)C1 (centres undefined) | inactive |
| O=C(Nc1ccc2nc(SCC(=O)N3CCCc4ccccc43)sc2c1)c1ccc(Cl)cc1 | inactive |
| Cc1cccc2nc(-c3ccc(Cl)s3)c(Nc3ccc4c(c3)OCCO4)n12 | 7.94 µM (active) |
| O=C(c1ccc(C(F)(F)F)cc1)N1CCC(c2nc(-c3ccc(S(=O)(=O)N4CCCC4)cc3)no2)CC1 | inactive |
